Activity calls are given as the source filed them. Unless noted, calls come from the whole dose curve; as a rule, active = well fitted curve in the direction sought with a large enough effect in the repeat runs; inconclusive = weak or mixed curves; inactive = no such curve, though single readings can be large; an effect the other way counts as inactive or inconclusive.
What was measured:
[1] = qHTS assay for identifying genotoxic compounds that show differential cytotoxicity against isogenic chicken DT40 cell lines with known DNA damage response pathways - wild type cell line (AID 743012); note: nearly all actives have a fitted effect of over 60% in size; note: potency is the fitted concentration of half-maximal effect
In short: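 Parental DNA repair-proficient DT40 cells, 300 per well, were pre-incubated ~0.5 h at 37 C/5% CO2, pin-dosed with compounds in DMSO, then incubated 40 h. Viability was read as CellTiter-Glo luminescence after 30 min at room temperature.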

[2] = qHTS assay for identifying genotoxic compounds that show differential cytotoxicity against isogenic chicken DT40 cell lines with known DNA damage response pathways - Rad54/Ku70 mutant cell line (AID 743015); note: nearly all actives have a fitted effect of over 60% in size; note: potency is the fitted concentration of half-maximal effect
[3] = qHTS assay to identify small molecule antagonists of the androgen receptor (AR) signaling pathway - cell viability counter screen (AID 743033; note: nearly all actives have a fitted effect of over 45% in size)
[4] = target: Androgen receptor (Homo sapiens) (UniProt P10275); assay: qHTS assay to identify small molecule agonists of the androgen receptor (AR) signaling pathway (AID 743036; active = well fitted activation curve with a large enough effect in the signal ratio in the repeat runs, with a control signal flat, not every such curve was filed as active; inconclusive = weak or mixed curves, or effect the other way; inactive = no such curve, though single readings can be large or run the other way; the % refers to the signal ratio)
In short: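 AR-UAS-bla HEK293 cells, plated 4 h before dosing, were treated with compound for 16 h at 37C. beta-Lactamase reporter read after 2 h with LiveBLAzer B/G FRET substrate at room temperature.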

[5] = target: Androgen receptor (Homo sapiens) (UniProt P10275); assay: qHTS assay to identify small molecule agonists of the androgen receptor (AR) signaling pathway using the MDA cell line (AID 743040; note: nearly all actives have a fitted effect of over 20% in size)
In short: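 Luminescence from ONE-Glo, read after 30 min at room temperature, reflects MMTV-driven luciferase in MDA-kb2 cells (AR- and GR-responsive). Treatment lasted 16 h at 37C, 0% CO2.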

[6] = qHTS assay to identify small molecule antagonists of the androgen receptor (AR) signaling pathway using the MDA cell line - cell viability counter screen (AID 743041; note: nearly all actives have a fitted effect of over 45% in size)
In short: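 Viability counter screen run alongside the AR antagonist reporter: cells seeded 5 h before compound, R1881 added, 16 h incubation at 37C without CO2, fluorescent CellTiter-Fluor signal quantified.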

[7] = target: Androgen receptor (Homo sapiens) (UniProt P10275); assay: qHTS assay to identify small molecule antagonists of the androgen receptor (AR) signaling pathway using the MDA cell line (AID 743042; note: nearly all actives have a fitted effect of over 55% in size; note: potency is the fitted concentration of half-maximal effect)
In short: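 MDA-kb2 cells (human breast carcinoma, stably carrying an MMTV-luciferase reporter responsive to AR and GR) were plated at 3,000 cells/well and preincubated 5 hr at 37C, then given compound plus R1881 agonist for 16 h. ONE-Glo luminescence was read.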

[8] = qHTS assay to identify small molecule antagonists of the thyroid receptor (TR) signaling pathway (AID 743065); note: nearly all actives have a fitted effect of over 55% in size; note: potency is the fitted concentration of half-maximal effect
In short: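 GH3.TRE-Luc rat pituitary cells carrying two TR response elements driving luciferase were plated for 4 h, given compound plus 1 nM T3 (final), and incubated 23.5 h at 37 C. ONE-Glo luminescence measured reporter inhibition; CellTiter-Fluor fluorescence tracked cytotoxicity.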

[9] = tested on: thyroid hormone receptor (rat, GH3 cells); assay: qHTS assay to identify small molecule agonists of the thyroid receptor (TR) signaling pathway (AID 743066; calls by dose curve)
[10] = qHTS assay to identify small molecule antagonists of the estrogen receptor alpha (ER-alpha) signaling pathway - cell viability counter screen (AID 743074; calls by dose curve;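 note: HEK293 cells carrying ER-alpha-UAS-bla reporter stimulated with 17beta-estradiol; nearly all actives have a fitted effect of over 45% in size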; note: potency is the fitted concentration of half-maximal effect)
[11] = target: Estrogen receptor (Homo sapiens) (UniProt P03372); assay: qHTS assay to identify small molecule agonists of the estrogen receptor alpha (ER-alpha) signaling pathway (AID 743075; calls by dose curve;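 note: HEK293 GripTite cells with ER-alpha and UAS-driven beta-lactamase reporter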; note: potency is the fitted concentration of half-maximal effect)
[12] = qHTS assay to identify small molecule antagonists of the estrogen receptor alpha (ER-alpha) signaling pathway using the BG1 cell line - cell viability counter screen (AID 743081);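 note: compound given together with 17beta-estradiol as the ER stimulus; nearly all actives have a fitted effect of over 45% in size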
Aromatase (Homo sapiens) = Aromatase (Homo sapiens) (UniProt P11511); assay: qHTS assay to identify aromatase inhibitors (AID 743083); note: nearly all actives have a fitted effect of over 55% in size; note: potency is the fitted concentration of half-maximal effect
[13] = qHTS assay to identify aromatase inhibitors - cell viability counter screen (AID 743084);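 note: cells stimulated with testosterone during compound exposure; nearly all actives have a fitted effect of over 55% in size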; note: potency is the fitted concentration of half-maximal effect
[14] = qHTS assay to identify small molecule antagonists of the thyroid receptor (TR) signaling pathway - cell viability counter screen (AID 743064); note: nearly all actives have a fitted effect of over 50% in size; note: potency is the fitted concentration of half-maximal effect
In short: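 GH3.TRE-Luc rat pituitary cells dosed after 4 hr plating, co-stimulated with T3 at 1 nM final, incubated 23.5 h at 37 C. Viability measured in the same wells by CellTiter-Fluor fluorescence after 30 min further at 37 C.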

[15] = target: Estrogen receptor (Homo sapiens) (UniProt P03372); assay: qHTS assay to identify small molecule antagonists of the estrogen receptor alpha (ER-alpha) signaling pathway (AID 743069; active = well fitted curve in the direction sought with a large enough effect in the signal ratio in the repeat runs, not every such curve was filed as active; inconclusive = weak or mixed curves, or effect the other way; inactive = no such curve, though single readings can be large or run the other way; the % refers to the signal ratio; note: potency is the fitted concentration of half-maximal effect)
In short: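 Estradiol-stimulated ER-alpha-UAS-bla HEK293 cells, 18 hr compound exposure at 37C. LiveBLAzer B/G substrate, 2 hr RT, fluorescence read.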

[16] = target: Estrogen receptor (Homo sapiens) (UniProt P03372); assay: qHTS assay to identify small molecule agonists of the estrogen receptor alpha (ER-alpha) signaling pathway using the BG1 cell line (AID 743079); conditions: BG1Luc4E2 cells, ERE-luciferase agonist, 22 h; activation: at 70.3 µM (top of the series); note: nearly all actives have a fitted effect of over 20% in size; note: potency is the fitted concentration of half-maximal effect
[17] = qHTS assay to identify small molecule antagonists of the estrogen receptor alpha (ER-alpha) signaling pathway using the BG1 cell line (AID 743080; calls by dose curve;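 note: BG1 cells stimulated with 17beta-estradiol alongside compound; nearly all actives have a fitted effect of over 25% in size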; note: potency is the fitted concentration of half-maximal effect)
In short: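 Readout is ONE-Glo luminescence, taken 30 min at room temperature after reagent addition, preceded by a CellTiter-Fluor viability read; BG1-Luc-4E2 cells had received compound and 17beta-estradiol for 21.5 h at 37 C.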

[18] = qHTS assay to identify small molecule antagonists of the glucocorticoid receptor (GR) signaling pathway - cell viability counter screen (AID 720693); note: nearly all actives have a fitted effect of over 55% in size
[19] = qHTS assay for identifying genotoxic compounds that show differential cytotoxicity against isogenic chicken DT40 cell lines with known DNA damage response pathways - Rev3 mutant cell line (AID 743014); note: nearly all actives have a fitted effect of over 55% in size; note: potency is the fitted concentration of half-maximal effect
% is set by controls: 0 for no effect and ±100 for the full control effect.

Sequence of Aromatase (Homo sapiens) (P11511 whole entry, looked up): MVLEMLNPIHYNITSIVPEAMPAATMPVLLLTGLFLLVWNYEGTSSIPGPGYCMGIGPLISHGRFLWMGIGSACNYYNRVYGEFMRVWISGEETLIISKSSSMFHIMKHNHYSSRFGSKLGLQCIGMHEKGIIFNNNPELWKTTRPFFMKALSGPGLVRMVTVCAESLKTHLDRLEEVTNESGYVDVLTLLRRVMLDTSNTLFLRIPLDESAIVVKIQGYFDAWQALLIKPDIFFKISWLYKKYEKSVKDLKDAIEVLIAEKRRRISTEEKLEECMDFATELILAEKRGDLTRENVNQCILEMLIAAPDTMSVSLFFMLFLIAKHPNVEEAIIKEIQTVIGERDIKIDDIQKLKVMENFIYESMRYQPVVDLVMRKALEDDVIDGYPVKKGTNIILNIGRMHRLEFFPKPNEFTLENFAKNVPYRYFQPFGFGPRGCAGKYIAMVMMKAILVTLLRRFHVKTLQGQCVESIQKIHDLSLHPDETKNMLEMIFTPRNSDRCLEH
Sequence of Estrogen receptor (Homo sapiens) (P03372 whole entry, looked up): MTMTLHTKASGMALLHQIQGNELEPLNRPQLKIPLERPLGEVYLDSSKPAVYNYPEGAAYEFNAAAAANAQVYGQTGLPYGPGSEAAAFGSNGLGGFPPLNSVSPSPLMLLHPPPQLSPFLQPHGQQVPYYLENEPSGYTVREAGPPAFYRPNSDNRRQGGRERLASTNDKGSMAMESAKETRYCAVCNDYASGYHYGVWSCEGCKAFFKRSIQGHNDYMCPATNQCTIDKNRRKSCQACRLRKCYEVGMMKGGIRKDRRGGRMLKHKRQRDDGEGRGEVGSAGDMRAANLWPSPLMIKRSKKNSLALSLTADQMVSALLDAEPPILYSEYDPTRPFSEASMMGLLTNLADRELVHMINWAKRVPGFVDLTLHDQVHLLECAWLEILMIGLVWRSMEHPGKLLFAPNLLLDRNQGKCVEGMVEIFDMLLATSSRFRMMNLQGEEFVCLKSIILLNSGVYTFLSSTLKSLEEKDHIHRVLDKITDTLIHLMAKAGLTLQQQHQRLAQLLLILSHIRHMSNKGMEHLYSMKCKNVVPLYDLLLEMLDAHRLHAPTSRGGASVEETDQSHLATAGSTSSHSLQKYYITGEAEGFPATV
Sequence of Androgen receptor (Homo sapiens) (P10275 whole entry, looked up): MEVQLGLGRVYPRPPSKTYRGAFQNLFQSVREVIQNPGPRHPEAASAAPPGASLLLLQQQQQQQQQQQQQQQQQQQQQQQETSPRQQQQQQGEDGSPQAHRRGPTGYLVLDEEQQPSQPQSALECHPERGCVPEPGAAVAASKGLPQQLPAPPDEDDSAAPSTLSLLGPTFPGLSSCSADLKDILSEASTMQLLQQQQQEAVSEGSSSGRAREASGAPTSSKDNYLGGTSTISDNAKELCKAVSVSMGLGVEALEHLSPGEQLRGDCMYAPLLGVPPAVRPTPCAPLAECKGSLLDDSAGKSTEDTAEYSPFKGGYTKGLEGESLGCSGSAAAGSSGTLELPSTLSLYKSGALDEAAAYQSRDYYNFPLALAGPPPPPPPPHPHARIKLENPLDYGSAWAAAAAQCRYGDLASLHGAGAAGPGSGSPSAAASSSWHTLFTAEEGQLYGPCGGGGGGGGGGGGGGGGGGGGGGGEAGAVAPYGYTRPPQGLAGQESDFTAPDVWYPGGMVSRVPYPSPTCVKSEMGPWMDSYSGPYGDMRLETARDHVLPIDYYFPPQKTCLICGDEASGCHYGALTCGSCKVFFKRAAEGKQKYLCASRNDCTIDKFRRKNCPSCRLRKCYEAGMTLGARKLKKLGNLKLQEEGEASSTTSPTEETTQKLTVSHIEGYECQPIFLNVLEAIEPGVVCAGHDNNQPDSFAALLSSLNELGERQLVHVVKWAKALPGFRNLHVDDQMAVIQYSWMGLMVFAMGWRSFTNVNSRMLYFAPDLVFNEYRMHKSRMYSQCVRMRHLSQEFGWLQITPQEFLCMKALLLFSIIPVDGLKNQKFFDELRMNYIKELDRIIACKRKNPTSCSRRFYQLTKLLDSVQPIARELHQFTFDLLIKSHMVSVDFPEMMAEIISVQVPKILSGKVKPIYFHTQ

CCCOC(=O)c1ccc(N)cc1
inactive: Potency [1] | Potency [3] | Potency [4] | Potency [5] | Potency [6] | Potency [7] | Potency [8] | outcome [9] | Potency [10] | Potency [11] | Potency [12] | Potency (Aromatase (Homo sapiens)) | Potency [13]
active: Potency [2] 23.7 µM

CCC1(C)CC(=O)NC1=O (stereo unspecified)
inactive: Potency [1] | Potency [2] | Potency [6] | Potency [14] | Potency [8] | outcome [9] | Potency [15] | Potency [10] | Potency [11] | Potency [16] | Potency [17] | Potency [12] | Potency (Aromatase (Homo sapiens)) | Potency [13]

CO/N=C1\CN(c2nc3c(cc2F)c(=O)c(C(=O)O)cn3C2CC2)CC1CN (stereo unspecified)
inactive: Potency [18] | Potency [19] | Potency [6] | Potency [15] | Potency [10] | Potency [11] | Potency [16] | Potency [17] | Potency [12] | Potency (Aromatase (Homo sapiens)) | Potency [13]

COCCOC
inactive: Potency [18] | Potency [3] | Potency [6] | Potency [14] | Potency [8] | outcome [9] | Potency [10] | Potency [12]

C[Si](NC1CCCCC1)(NC1CCCCC1)NC1CCCCC1
inactive: Potency [18] | Potency [6] | Potency [14] | outcome [9] | Potency [15] | Potency [10] | Potency [11] | Potency [16] | Potency [17] | Potency [12] | Potency (Aromatase (Homo sapiens)) | Potency [13]
active: Potency [19] 61.1 µM

COC(=O)Nc1nc2ccc(C(=O)c3cccs3)cc2[nH]1
inactive: Potency [6] | outcome [9] | Potency [12] | Potency (Aromatase (Homo sapiens)) | Potency [13]
active: Potency [1] 0.15 µM | Potency [19] 0.211 µM | Potency [14] 0.266 µM | Potency [8] 0.237 µM

COc1cc2c(cc1OC)-c1cc(=Nc3c(C)cc(C)cc3C)n(C)c(=O)n1CC2
inactive: Potency [5] | Potency [11]
active: Potency [1] 2.66 µM | Potency [19] 4.22 µM | Potency [2] 6.68 µM | Potency [7] 29.8 µM | Potency [14] 21.1 µM | Potency [8] 18.8 µM | Potency (Aromatase (Homo sapiens)) 26.6 µM | Potency [13] 26.6 µM

O=C(O)C(Cc1cc(I)c(O)c(I)c1)c1ccccc1 (stereo unspecified)
inactive: Potency [1] | Potency [19] | Potency [2] | Potency [6] | Potency [14] | Potency [8] | outcome [9] | Potency [15] | Potency [10] | Potency [11] | Potency [17] | Potency [12] | Potency (Aromatase (Homo sapiens)) | Potency [13]

CCCCCCCCCCCC[N+](C)(C)CCCS(=O)(=O)[O-]
inactive: Potency [18] | Potency [6] | outcome [9] | Potency [15] | Potency [11] | Potency [16] | Potency [17] | Potency [12] | Potency (Aromatase (Homo sapiens)) | Potency [13]
active: Potency [2] 27.6 µM | Potency [8] 24.6 µM | Potency [10] 49.6 µM

CCOC(=N)CC(=O)OCC
inactive: Potency [1] | Potency [2] | Potency [3] | Potency [6] | Potency [14] | Potency [8] | outcome [9] | Potency [15] | Potency [10] | Potency [11] | Potency [16] | Potency [17] | Potency [12] | Potency (Aromatase (Homo sapiens)) | Potency [13]

CC1(C)O[C@@H]2C[C@H]3[C@@H]4CCC5=CC(=O)C=C[C@]5(C)[C@H]4[C@@H](O)C[C@]3(C)[C@]2(C(=O)CO)O1
inactive: Potency [18] | Potency [2] | Potency [3] | Potency [6] | Potency [14] | Potency [8] | outcome [9] | Potency [15] | Potency [10] | Potency [11] | Potency [12] | Potency (Aromatase (Homo sapiens)) | Potency [13]
active: Potency [16] 0.596 µM

O=C(c1ccc(O)cc1)c1ccc(Cl)cc1
active: Potency [19] 62.4 µM | Potency [2] 55.6 µM
inactive: Potency [3] | outcome [9] | Potency [10] | Potency [12] | Potency (Aromatase (Homo sapiens)) | Potency [13]

CC(=N\O)/C(C)=N/O
inactive: Potency [18] | Potency [6] | Potency [14] | Potency [8] | outcome [9] | Potency [10] | Potency [12] | Potency (Aromatase (Homo sapiens)) | Potency [13]

CC(C)C(OC(=O)c1ccccc1)C(C)(C)COC(=O)c1ccccc1 (stereo unspecified)
inactive: Potency [3] | Potency [6] | outcome [9] | Potency [12] | Potency [13]
active: Potency [1] 21.7 µM | Potency [19] 27.3 µM

CCC(=O)Oc1ccc(/C(CC)=C(\CC)c2ccc(OC(=O)CC)cc2)cc1
active: Potency [1] 48.6 µM | Potency [19] 54.5 µM | Potency [2] 48.6 µM | Potency [14] 54.5 µM | Potency [8] 30.6 µM | Potency [15] 54.9 µM [inconclusive] | Potency [11] 0.0014 µM [inconclusive] | activation [16] 77.1% | Potency [17] 61.1 µM
inactive: Potency [3] | Potency [6] | outcome [9] | Potency [10] | Potency [12] | Potency (Aromatase (Homo sapiens)) | Potency [13]

CCC(Cc1ccccc1)(C(=O)c1ccc(N2CCOCC2)cc1)N(C)C (stereo unspecified)
active: Potency [1] 7.7 µM | Potency [19] 4.33 µM | Potency [11] 49 µM [inconclusive]
inactive: Potency [6] | Potency [14] | Potency [8] | outcome [9] | Potency [15] | Potency [10] | Potency [12] | Potency (Aromatase (Homo sapiens)) | Potency [13]

O=C1OCCN1/N=C/c1ccc([N+](=O)[O-])o1
active: Potency [11] 0.848 µM [inconclusive] | Potency [16] 0.168 µM | Potency (Aromatase (Homo sapiens)) 29.8 µM
inactive: Potency [18] | Potency [14] | Potency [8] | outcome [9] | Potency [15] | Potency [10]

Source: PubChem BioAssay (Tox21)
